Source: PubChem BioAssay (NCI)
The panel holds about 83,000 compounds, 20% with a hit somewhere; the sample as a whole holds those more often.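 Percent growth is the endpoint: 0 to 100 indicates growth inhibition (40 means 60% inhibition), 0 means no net growth, and negative values indicate cell death.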 The source made the active and inactive calls. The calls were made as follows: active = growth percent below 10; inactive = the rest.

How the values were obtained:
Assay in all cases: NCI-60 one-dose screen, 48 h (100 = growth as untreated, 0 = no growth, -100 = all killed)
Conditions in all cases: 10 µM unless noted
SR leukemia = system: SR leukemia
RPMI-8226 leukemia = system: RPMI-8226 leukemia
OVCAR-8 ovarian = system: OVCAR-8 ovarian
OVCAR-5 ovarian = system: OVCAR-5 ovarian
OVCAR-4 ovarian = system: OVCAR-4 ovarian
SK-OV-3 ovarian = system: SK-OV-3 ovarian
IGROV1 ovarian = system: IGROV1 ovarian
OVCAR-3 ovarian = system: OVCAR-3 ovarian
HS 578T breast = system: HS 578T breast
NCI/ADR-RES ovarian = system: NCI/ADR-RES ovarian
T-47D breast = system: T-47D breast
BT-549 breast = system: BT-549 breast
MDA-MB-435 melanoma = system: MDA-MB-435 melanoma
MCF7 breast = system: MCF7 breast
HCT-116 colon = system: HCT-116 colon
HCC-2998 colon = system: HCC-2998 colon
KM12 colon = system: KM12 colon
SW-620 colon = system: SW-620 colon

Measured: growth

CC(=O)OC1Oc2cc(C)c(C)cc2-c2oc(=O)c(-c3cc4ccc(N(C)C)cc4oc3=O)cc21 (stereo not drawn)
active: SR leukemia -41.6%
inactive: RPMI-8226 leukemia 29.4% | OVCAR-8 ovarian 75.9% | OVCAR-5 ovarian 86.4% | OVCAR-4 ovarian 89.8% | SK-OV-3 ovarian 78.2% | IGROV1 ovarian 93.2% | OVCAR-3 ovarian 94.1% | HS 578T breast 112% | NCI/ADR-RES ovarian 64.7% | T-47D breast 26.3% | BT-549 breast 59.3% | MDA-MB-435 melanoma 72.6% | MCF7 breast 78.6% | HCT-116 colon 48.3% | HCC-2998 colon 106% | KM12 colon 94.5%

CC/C=C\C[C@H](O)C/C=C1/C(=O)C=C[C@@H]1C/C=C\CCCC(=O)NC(C)C
inactive: OVCAR-5 ovarian 41.6% | OVCAR-4 ovarian 35.6% | SK-OV-3 ovarian 21.4% | IGROV1 ovarian 14.8% | HS 578T breast 46.6% | NCI/ADR-RES ovarian 15.9% | T-47D breast 11.4% | MCF7 breast 14.4%
active: SR leukemia -24.9% | RPMI-8226 leukemia -5.29% | OVCAR-8 ovarian -12.5% | OVCAR-3 ovarian -6.93% | BT-549 breast 0.828% | MDA-MB-435 melanoma 5.43% | HCT-116 colon -54.3% | HCC-2998 colon -55.5% | KM12 colon -43.5%

COc1nc2c(cc1S(=O)(=O)c1ccccc1)CCc1c-2cnn1-c1ccc(Cl)cc1
inactive: SR leukemia 80.7% | RPMI-8226 leukemia 93.3% | OVCAR-8 ovarian 104% | OVCAR-5 ovarian 85.5% | OVCAR-4 ovarian 90.4% | SK-OV-3 ovarian 95.5% | IGROV1 ovarian 100% | OVCAR-3 ovarian 111% | NCI/ADR-RES ovarian 89.9% | T-47D breast 83.2% | BT-549 breast 109% | MDA-MB-435 melanoma 90.8% | SW-620 colon 93.1% | MCF7 breast 95.2% | HCT-116 colon 88.1% | HCC-2998 colon 92.9% | KM12 colon 109%

COc1ccc(C(=O)c2sc3nc4c(c(C(F)(F)F)c3c2N)CN(C(C)=O)CC4)cc1OC
inactive: SR leukemia 79.4% | RPMI-8226 leukemia 57.1% | OVCAR-8 ovarian 80.9% | OVCAR-5 ovarian 89.3% | OVCAR-4 ovarian 85.8% | SK-OV-3 ovarian 87.2% | IGROV1 ovarian 98.2% | OVCAR-3 ovarian 95.9% | HS 578T breast 81.6% | NCI/ADR-RES ovarian 84.7% | BT-549 breast 99.6% | MDA-MB-435 melanoma 99.7% | SW-620 colon 100% | MCF7 breast 83.4% | HCT-116 colon 89.3% | HCC-2998 colon 94.9% | KM12 colon 97.6%

CC(=O)N1CC(Nc2ccc(OC(F)(F)F)cc2)=CC1=O
inactive: SR leukemia 25.3% | RPMI-8226 leukemia 21.9% | OVCAR-8 ovarian 26.1% | OVCAR-5 ovarian 92.6% | OVCAR-4 ovarian 87.2% | SK-OV-3 ovarian 31.3% | IGROV1 ovarian 50.3% | HS 578T breast 38.9% | NCI/ADR-RES ovarian 15.4% | T-47D breast 26.2% | SW-620 colon 27.8% | MCF7 breast 11.8% | HCT-116 colon 39.2% | HCC-2998 colon 60.2% | KM12 colon 23.3%
active: OVCAR-3 ovarian 9.26% | MDA-MB-435 melanoma -27.2%

O=C(Nc1ccc(F)cc1)Nc1ccc(CCO)cc1
inactive: SR leukemia 103% | RPMI-8226 leukemia 108% | OVCAR-8 ovarian 104% | OVCAR-5 ovarian 114% | OVCAR-4 ovarian 97.6% | SK-OV-3 ovarian 113% | IGROV1 ovarian 99.9% | OVCAR-3 ovarian 117% | NCI/ADR-RES ovarian 108% | T-47D breast 104% | BT-549 breast 108% | MDA-MB-435 melanoma 97.4% | SW-620 colon 108% | MCF7 breast 109% | HCT-116 colon 94.7% | HCC-2998 colon 108% | KM12 colon 108%

CN1CCN(Cc2ccc(NC(=O)c3cncc(C#Cc4c(N)ncc5ccc(C#N)cc45)c3)cc2C(F)(F)F)CC1
active: SR leukemia -13% | RPMI-8226 leukemia -23% | OVCAR-8 ovarian -40% | OVCAR-5 ovarian -84.5% | OVCAR-4 ovarian -73.9% | IGROV1 ovarian -53.6% | NCI/ADR-RES ovarian -30.5% | MDA-MB-435 melanoma -93.8% | MCF7 breast -69.7% | HCT-116 colon -22% | KM12 colon -41.8%
inactive: SK-OV-3 ovarian 127% | OVCAR-3 ovarian 90.9% | HS 578T breast 50.8% | T-47D breast 65% | BT-549 breast 92.3% | HCC-2998 colon 78.5%

COc1ccc(/C=C/C(=O)c2ccc(NC(=O)c3cc4cc5ccccc5nc4s3)cc2)cc1OC
inactive: SR leukemia 98.6% | RPMI-8226 leukemia 99.4% | OVCAR-8 ovarian 111% | OVCAR-5 ovarian 96.8% | OVCAR-4 ovarian 97.1% | SK-OV-3 ovarian 106% | OVCAR-3 ovarian 95.5% | HS 578T breast 107% | NCI/ADR-RES ovarian 105% | T-47D breast 87.7% | BT-549 breast 104% | MDA-MB-435 melanoma 102% | SW-620 colon 105% | MCF7 breast 80.3% | HCT-116 colon 91.6% | HCC-2998 colon 104% | KM12 colon 76.3%

CCCCCCCCCCCCCCCCNCCC[C@@H](C)[C@H]1CC[C@H]2[C@@H]3[C@H](OCCCN)C[C@@H]4C[C@H](OCCCN)CC[C@]4(C)[C@H]3C[C@H](OCCCN)[C@]12C
active: SR leukemia 2.63% | RPMI-8226 leukemia -15.4% | OVCAR-8 ovarian -48.9% | OVCAR-5 ovarian -3.67% | OVCAR-4 ovarian -37.1% | SK-OV-3 ovarian -45.7% | IGROV1 ovarian -41.8% | OVCAR-3 ovarian -10.5% | NCI/ADR-RES ovarian -60.6% | T-47D breast -20.9% | BT-549 breast -26% | MDA-MB-435 melanoma -28.3% | SW-620 colon -25.3% | MCF7 breast -44.3% | HCT-116 colon -16.6% | HCC-2998 colon -32.4% | KM12 colon -24.3%
